Hit rate of the full screen: of about 69,000 compounds, about 8,600 (12%) showed an effect of 50% or more. What follows is part of a selection rich in strong results, with near analogues and random picks from the rest.

Among the data in ChEMBL document CHEMBL4513216, “Probing the Open Global Health Chemical Diversity Library for Multistage-Active Starting Points for Next-Generation Antimalarials” (ACS Infect Dis, 2020) are INHIBITION values, retold here.

In the experiment the test system is Plasmodium berghei. The experiment in a line: Screen against P. berghei liver stage (PbLuc), transformed with Luciferase, at 10uM. The experiment is classed as functional, HepG2. To be noted: tested at 10 uM.
On to `Cc1nc(C)c(S(=O)(=O)NC(=O)c2ccoc2)s1`, for which the INHIBITION is 64.4%. With `Cc1noc(C)c1CN1C[C@@H]2COC[C@@H](C(=O)N3CCCCO3)[C@@H]2C1`, the INHIBITION amounted to 39.2%.

For the molecule `CCn1cc(C(=O)NCc2csc(C3CC3)n2)c(C)n1`, the INHIBITION amounted to 67%. Regarding `O=C(c1ccncc1)N1CC[C@@H]2CN(C3CCOCC3)CCO[C@@H]2C1`, the INHIBITION is reported as 23.1%. Then `COc1cc(-c2noc(C(CC(C)C)N3CCCCC3=O)n2)ccn1` (stereo not given), with 34.1%; and `CN(C)C(=O)C1CN(Cc2cscn2)CCN(S(C)(=O)=O)C1` (stereo not given), with 37%; and `COCc1nc(N(C)C)ncc1C(=O)NC(C)C`, with -1.58%. The result for `Cc1nn(C)cc1-c1cc(C(F)F)nc(NC2CCCCC2)n1` reads 26.9%; that for `CCN(C)Cc1n[nH]c(=O)n1-c1ccc(C)c(C)c1`, 46.7%; that for `Cc1ccc(-n2cc(C(=O)N3CCn4c(C)nnc4C3)nn2)cc1`, 15.9%. Then `CCS(=O)(=O)NCCCn1ncc2c(C)cccc21`, with 4.35%; and `CC(Nc1nccc(CCC(F)(F)F)n1)c1nc(-c2ccccn2)no1` (stereo not given), with 21.2%; and `Cc1nn(C)c(N(C)C)c1CNCc1ccc(C(=O)N(C)C)cc1`, with -19.9%. As to `N#Cc1cccc(CNCCNC(=O)Cc2cccc(F)c2)c1`, the INHIBITION is recorded as 29.2%. In the case of `COCCN1CCC(CN(CC2CCCO2)C(=O)CNC(C)=O)CC1` (stereo not given), the INHIBITION is listed as 50.2%. Take `O=S(=O)(C1CC1)N1C[C@@H]2CN(Cc3ccoc3)CCO[C@@H]2C1`: the INHIBITION is -64.1%. Then `CC(C)C(c1cccnc1)N(C)C(=O)Cc1c(F)cccc1F` (stereo not given), with 41.8%; and `CC(C)C(=O)NC1CCCc2nc(N3CCOCC3)ncc21` (stereo not given), with 18.3%; and `CN(C)c1nccnc1C1CCCN(c2cnccn2)C1` (stereo not given), with 7.75%. For the molecule `O=C(NCc1ccccn1)NCc1ccc(Cl)s1`, the INHIBITION is recorded as 17.5%. In the case of `COc1ccccc1C1=NOC(CC2(C(=O)NC(C)C)CCOCC2)C1` (stereo not given), the INHIBITION amounted to -29.8%. The result for `CC(Cn1ccnc1)NC(=O)N(C)Cc1ccsc1` (stereo not given) reads 57.4%; that for `Cc1nc(-c2cccnc2)ncc1C(=O)N1CCC(C(C)N(C)C)CC1` (stereo not given), 70.4%; that for `CCn1ccnc1CN1CCN(c2ncnc3ccccc23)CC1`, -66.4%. The result for `CN1CC(=O)N(c2ccccc2)CC12CCN(S(C)(=O)=O)C2` (stereo not given) reads 42.7%; that for `Cn1ncc2c1C(COCC1CC1)CN(C(=O)c1cscn1)C2` (stereo not given), 34.6%; that for `COc1ncc(-c2nccn2-c2ccccc2CN2CCOCC2)cn1`, 32.3%.

For the molecule `CS(=O)(=O)NC1CCN(Cc2coc(-c3ccc(Cl)cc3)n2)CC1`, the INHIBITION is listed as 79.5%. The result for `O=C(NC1CCCc2c1[nH]c1ccc(F)cc21)c1n[nH]c2c1CCC2` (stereo not given) reads 61.2%; that for `CCc1nnc(Nc2cc(C)nc(C3CN(C(C)=O)CCO3)c2)s1` (stereo not given), -4.25%. The result for `COCCC(=O)N1CCOCC2(CCN(Cc3cccs3)C2)C1` (stereo not given) reads -5.31%; that for `c1cncc(N2CCCC3(CCN(CC4CCCO4)CC3)C2)c1` (stereo not given), 3.58%; that for `C1CC(CN2C[C@@H]3CC[C@H]2CN(Cc2noc(C4CCCC4)n2)C3)C1`, 18.6%. The result for `CCS(=O)(=O)N1CCc2onc(COc3ccccn3)c2C1` reads 3.88%. As for `Cc1cccc(N2CCCN=C2NC(=O)c2cccc(Cl)c2)c1`, the INHIBITION is given as -25.5%. `COc1ccc(CNc2nncs2)cc1F`: the INHIBITION is 8.05%.

With `Cc1ccc(OCC2CCCN(C(=O)c3csc(CN(C)C)n3)C2)cc1` (stereo not given), the INHIBITION was found to be 31%. Regarding `COCC(C)N(C)C(=O)CCc1c(C)nc2c(C#N)cnn2c1C` (stereo not given), the INHIBITION stood at 63.8%.

Turning to `CC(C)Nc1ncnc2c1CCN(C(=O)NCc1cccnc1)CC2`, the INHIBITION was -1.15%. Regarding `NC(=O)Cn1nc(-c2ccccc2F)ccc1=O`, the INHIBITION came out at 15.4%. For `CS(=O)(=O)CCCNCc1c(Cl)cccc1N1CCCC1`, the INHIBITION amounted to 26.4%. Then `Cc1cn[nH]c1C1COCCN1S(=O)(=O)c1cn[nH]c1` (stereo not given), with 23.2%; and `CC(Cn1cncn1)NC(=O)NCC(C)(C)c1ccc(F)cc1` (stereo not given), with 64.5%; and `O=C1CCC(=O)c2oc3ccc(Cl)cc3c2N1`, with 34.2%. For the molecule `CCCc1noc(CS(=O)(=O)CC(=O)NC(C)CCC)n1` (stereo not given), the INHIBITION was 58.3%. The result for `Cc1nc(C)c(C(=O)N2CCc3nnc(C4CCCN4C)n3CC2)s1` (stereo not given) reads -14.6%; that for `COc1c(C)cnc(CSc2nnc(N3CCCC3)s2)c1C`, 32.9%. The result for `c1ccc(-c2noc(CN3CCC(c4ccn[nH]4)CC3)n2)cc1` reads 35.1%. The result for `O=S(=O)(N1CCCC1)N1CCc2sccc2C1` reads 82.4%; that for `Cn1cc(C2COC3(CCN(C(=O)Cc4ccccc4)CC3)C2)cn1` (stereo not given), 48.4%. On to `Cc1ncc(C(=O)N2CCCC(C(=O)c3nccn3C)C2)c(O)n1` (stereo not given), for which the INHIBITION was -6.01%. The result for `Fc1ccc(C(NCc2nnc(C3CC3)o2)C2CCC2)cc1` (stereo not given) reads 23.9%; that for `COc1cccc(S(=O)(=O)CCN2CCN(CCO)CC2)c1`, 8.24%; that for `COc1ccc(NC2(C(=O)N3CCn4cncc4C3)CCCC2)cc1`, 18.5%. Then `COc1ccc(-c2cnc(NC(C)=O)[nH]2)cc1`, with 56%; and `Cc1cccnc1CN1CCOC(Cc2cccc3ccccc23)C1` (stereo not given), with 42.1%. Then `Cn1cnc2cc(CCC(=O)Nc3n[nH]c(C4CC4)n3)ccc21`, with 41.5%; and `CN(C)c1nc(N2CCCC2)nc2c1CCN(Cc1nccn1C)CC2`, with 50.3%. As to `CN(C)c1ccc(C(=O)Nc2ccn(CCc3ccncc3)n2)cn1`, the INHIBITION came to -17.7%. Then `COCCNC(=O)c1cc(S(=O)(=O)N2CCCCCC2)cs1`, with 45.6%.
